Measured values: PubChem BioAssay

Assay: small-molecule microarray binders of probe aShh, primary screen, biochemical, biotinylated probe, 635/667 nm fluorescence (AID 1114);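 also: probe is biotin-labelled aShh protein from a stem cell growth factor screen; measures binding of labelled protein to compounds printed on the slide; score merges feature fluorescence at 667 nm with signal-to-noise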
Conditions: higher = more signal

Row | Compound | composite z-score
1 | O=C(O)[C@@H]1[C@@H]2C(=O)N(c3ccccc3)C(=O)[C@@H]2C[C@@H]1Sc1ccccc1 | 0.328
2 | CCCCN1CC=CC23O[C@@H]4/C=C\CCC(C)OC(=O)C4[C@H]2C(=O)N(CCCO)[C@@H]3C1=O (stereo not given in full) | 0.535
3 | CN(C)C(=O)[C@]1(CCC(=O)OC(C)(C)C)N=C(c2ccc(OCCCO)cc2)O[C@@H]1c1ccccc1CN=[N+]=[N-] | 0.4
4 | CCCCCC1=C2CNC(C)(C(=O)OC)C=C2C(C)C1=O (stereo not given) | 0.265
5 | CCOC(=O)C[C@H]1[C@H](OC(=O)c2cc3ccccc3oc2=O)[C@@H](NC(=O)c2ccc3ccccc3n2)c2cc(OCCCO)ccc2N1C(=O)Cc1ccc(OC)cc1 | -0.0119
6 | CS(=O)(=O)CCOC(=O)C1=CC(CCCO)=CC(c2ccc(CN3CCCC3)cc2)N(Cc2sc3ccccc3c2Cl)C=C1C(=O)OCCS(C)(=O)=O (stereo not given) | 0.318
7 | NC(=O)NCC#Cc1ccc2c(c1)[C@]1(C(=O)N2)[C@H](c2ccccc2OCCO)N2[C@H](c3ccccc3)[C@H](c3ccccc3)OC(=O)[C@H]2[C@@H]1C(=O)NC[C@H](O)c1ccccc1 | 0.0141
8 | CC(C)N1C(=O)c2ccccc2[C@@H](C(=O)NCCN2CCOCC2)[C@@H]1c1ccc(CO)cc1 | -0.221
9 | COCCOC(=O)N1C(=O)[C@@]2(c3cc(C#CC4=CCCCC4)ccc31)[C@H](C(=O)Nc1nc3ccccc3s1)[C@H]1C(=O)O[C@H](c3ccccc3)[C@H](c3ccccc3)N1[C@@H]2c1ccc(O)cc1 | -0.51
10 | COc1ccc(CCNC(=O)[C@@]2(Sc3ccc(C)cc3)CC(=O)N(Cc3ccccc3C(F)(F)F)[C@@H]2c2ccc(CO)cc2I)cc1 | -0.0849
11 | COc1ccc([Si](C)(C)[C@H]2[C@H](CC(=O)N3CCC[C@H]3CO)O[C@@]3(C(=O)N(Cc4ccc(N5CCOC5=O)cc4)c4ccccc43)[C@@H]2C)cc1 | -0.223
12 | COc1cc(OC)c(C(O)C2C=CC3C(=O)N(Cc4ccccc4)C(=O)C3N2n2cnnc2)cc1Br (stereo not given) | -0.131
13 | [N-]=[N+]=Nc1ccccc1C[C@@]1(C(=O)N2CCOCC2)N=C(c2ccc(OCCCO)cc2)O[C@@H]1c1ccccc1 | 0.771
14 | Cc1ccc(C(C)CC(O)C2C=CC3C(=O)N(c4ccccc4)C(=O)C3N2Nc2ccccc2)o1 (stereo not given) | 0.308
15 | CCOC(=O)C[C@H]1[C@H](OC(=O)c2ccc(C(=O)c3ccccc3)cc2)[C@@H](NC(=O)c2ccc(-c3ccccc3)cc2)c2cc(OCCCO)ccc2N1C(=O)Cc1ccc(OC)cc1 | -0.214
16 | CCOC(=O)C1=C[C@@H](C(C)C)N(S(=O)(=O)c2ccc(C)cc2)[C@H]1c1ccc(C(F)(F)F)cc1 | 0.296
17 | C=C[C@H]1C(C(=O)OCC)=CC[C@@H](c2ccccc2)N1S(=O)(=O)c1ccc(C)cc1 | -0.181
18 | CCCCCCCCCCC(O)C1C=CC2C(=O)N(c3ccccc3)C(=O)C2N1Nc1ccc(C#N)cc1 (stereo not given) | -0.164

Row | Compound | composite z-score
19 | O=C1C[C@]2(c3ccc([N+](=O)[O-])cc3)C(=O)N(C3CC3)c3cc(CO)ccc3[C@H]2N1CC12CC3CC(CC(C3)C1)C2 | -0.124
20 | C=C[C@H](C)[C@H](OC(=O)Nc1ccc(SC)cc1)c1ccc(OCCO)cc1 | 0.142
21 | O=C1OCCC=C[C@H]2OC34C=CCN(c5ccc6ccccc6c5)C(=O)[C@H]3N(CCCO)C(=O)[C@@H]4C12 (stereo not given in full) | -0.153
22 | CCCCN1CC=CC23O[C@@H]4/C=C\CCCOC(=O)C4[C@H]2C(=O)N(CCO)[C@@H]3C1=O (stereo not given in full) | -0.206
23 | COc1cc2c(cc1O)C(c1cccs1)N(Cc1cc3c(cc1Br)OCO3)CC2 (stereo not given) | 0.23
24 | CCCC[C@@H](O)C1=C(COc2ccccc2)C[C@H]2C(=O)N(Cc3ccccc3)C(=O)[C@H]2[C@H]1CO | -0.214
25 | COc1cc(C(O)C2C=CC3C(=O)N(C)C(=O)C3N2Nc2ccccc2)cc(OC)c1OC (stereo not given) | 0.0725
26 | COCCOC(=O)N1C(=O)[C@@]2(c3cc(C#CCCO)ccc31)[C@H](c1ccc(OCCO)cc1)N1[C@H](c3ccccc3)[C@H](c3ccccc3)OC(=O)[C@H]1[C@@H]2C(=O)Nc1nc2ccccc2s1 | 0.626
27 | C=CCNC(=O)[C@@H]1[C@H]2C(=O)O[C@H](c3ccccc3)[C@H](c3ccccc3)N2[C@H](c2ccc(OCCO)cc2)[C@@]12C(=O)N(C(=O)OCCOC)c1ccc(C#Cc3ccc(OC)cc3)cc12 | -0.291
28 | N#Cc1ccc(NN2C(C(O)c3ccc(Br)cc3)C=CC3C(=O)N(c4ccccc4)C(=O)C32)cc1 (stereo not given) | 0.162
29 | CCCC=C(CCC)[C@@H](NC(=O)C(C)(C)C)c1ccc(C(=O)OC)cc1 | 0.572
30 | CO[C@H]1O[C@H](CO)[C@@H](OC(=O)Nc2ccc(Br)cc2)[C@@H]2OC(=O)[C@@H](Cc3ccccc3)C/C=C/C[C@H](Cc3ccccc3)C(=O)O[C@@H]12 | 0.0483
31 | C#CCN(Cc1ccccc1Br)[C@H](/C=C/c1ccccc1)[C@@H](O)Cc1ccccc1 | -0.124
32 | CCCCCN1CC=CC23O[C@@H]4/C=C\CCCOC(=O)C4[C@H]2C(=O)N(C(C)CO)[C@@H]3C1=O (stereo not given in full) | -0.181
33 | CCCCCN1CC=CC23O[C@@H]4C=CCCOC(=O)C4[C@H]2C(=O)N(CCCCCCO)[C@@H]3C1=O (stereo not given in full) | -0.0769
34 | NC(=O)[C@@]1(Cc2ccccc2)COC(c2ccc(OCCCO)cc2)=N1 | 0.46
35 | COC(=O)[C@@]1(Cc2ccc(OC)cc2)[C@H]2c3cc(C(=O)N4CCCC4)n(CCO)c3C[C@H]2CN1C(=O)c1ccccc1 | 0.305
